# Values joined by “and” are separate entries in the source; they are usually repeats but may differ in a detail not shown here. Equal entries are not always repeated. Results filed as inconclusive are left out. A call without a number means that no potency is given here. Active and inactive are the calls of the source. Calls follow the shape of the dose curve; as a rule, active = well fitted inhibition curve with a large enough effect; inconclusive = small, poorly fitted or top-dose-only effect; inactive = flat fitted curve, though single readings scatter.
# Molecular target: Phospholipid hydroperoxide glutathione peroxidase GPX4 (Homo sapiens) (UniProt P36969)
# Experiment: Primary qHTS Assay for Inhibitors of Recombinant Selenoprotein Glutathione Peroxidase 4 (GPX4) (AID 1845192); also: nearly all actives have a fitted effect of over 65% in size
# Conditions: recombinant GPX4, GR-coupled NADPH fluorescence, 15 min; series mostly up to 50 µM
# From the text: Assay Provider: Elias S.J. Arner MD PhD.
# Department of Medical Biochemistry and Biophysics
# Karolinska Institutet, Solna, Stockholm, Sweden
# Selenoprotein glutathione peroxidases (GPX), like the ubiquitously expressed GPX1 and the ferroptosis modulator GPX4, enact their antioxidant activities by reducing hydroperoxides using glutathione. […] GPX1 and GPX4 inhibitors have thus shown promise as anti-cancer agents. Existing inhibitors are often promiscuous, or modulate GPX activity only indirectly, so novel direct inhibitors identified through screening against GPX1 and GPX4 could be valuable. Here, we developed optimized glutathione reductase (GR)-coupled GPX assays for the biochemical high-throughput screen (HTS) of almost 12,000 compounds with known mechanisms of action. Initial hits were triaged using a GR counter-screen, assessed for isoform specificity using a separate GPX2 assay, and were assessed for general selenocysteine-targeting activity using a thioredoxin reductase (TXNRD1) assay. With this suite of assays, we identified novel GPX1/GPX2- and GPX4-specific inhibitors and can here present a validated pipeline for future discovery research for selenoprotein-targeting agents.
# SEQUENCE No. (e.g., 1, 2, 3, etc.); […] (e.g., Cells, Incubation, Reagent, etc.); VALUE; DESCRIPTION.
# 1; Reagent 1; 3 uL; 333.33 nM GPx4 enzyme or no enzyme control in 1536-well, black, solid Greiner assay plate.
# 2; Compound; 25 nL; Kalypsis pin tool (Wako USA) equipped with a 1536-well pin head.
# 3; Incubation; 30 min; room temperature.
# 4; Reagent 2; 1 uL; 500 nM GR, 5 mM GSH, 2.5 mM NADPH solution
# 5; Reagent 3; 1 uL; 2.5 mM CHP in 50% EtOH.
# 6; Detection; Fluorescence; ViewLux microplate reader, excitation 340 nm and emission 450 nm.
# 7; Incubation; 15 min; room temperature.
# 8; Detection; Fluorescence; ViewLux microplate reader, excitation 340 nm and emission 450 nm.
# NOTES (numbers refer to Sequence numbers above)
# 1. 3 µL of 333.33 nM GPX4 and 0.016% BSA in assay buffer (50 mM Tris-HCl, 2 mM EDTA (pH 7.5), 150 mM NaCl) was added to columns 3-48 of 1536-well plates using a BioRAPTR Flying Reagent Dispenser (Let's Go Robotics (LGR), Carlsbad, CA). A no-enzyme control (0.01% BSA in TES assay buffer) was added to columns 1-2.
# 2. 25 nL, library and DMSO controls were added to each well with a pin tool (Kalypsys).
# 3. The assay plates were incubated for 30 minutes at room temperature.
# 4. 1 µL of master mix (500 nM glutathione reductase (GR), 5 mM reduced glutathione (GSH), 2.5 mM NADPH in assay buffer) was added.
# 5. 1 µL of cumene hydroperoxide (CHP) ([2.5 mM] in 50% EtOH) was then added within 5 minutes to initiate the reaction. Final concentrations were: 200 nM GPX4, 1 mM GSH, 0.5 mM CHP, 0.5 mM NADPH, 100 nM GR, 0.01% BSA.
# 6. Initial fluorescence readout (t=0) at 340/450 nm was measured using a ViewLux multimodal detector (PerkinElmer, Waltham, MA).
# 8. Endpoint fluorescence readout (t=15) at 340/450 nm was measured 15 min after room temperature incubation.
# Potency is read from the fitted curve at half-maximal effect.
# Phospholipid hydroperoxide glutathione peroxidase GPX4 (Homo sapiens), sequence (P36969 whole entry, looked up): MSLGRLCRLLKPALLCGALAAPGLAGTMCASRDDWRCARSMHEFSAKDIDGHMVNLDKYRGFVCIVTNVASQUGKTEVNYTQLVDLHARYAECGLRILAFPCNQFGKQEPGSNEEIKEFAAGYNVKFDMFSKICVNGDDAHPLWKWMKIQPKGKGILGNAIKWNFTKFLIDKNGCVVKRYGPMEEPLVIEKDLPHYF
Structure (SMILES),Potency,"activity change, negative = inhibition",outcome
CC(=O)OCCN1C(=O)c2c(C)nc3ccc(S(=O)(=O)N4CCOCC4)cc3c2C1=O,inactive,,
CC[C@@H]1C(=O)N(C)c2cnc(Nc3ccc(C(=O)NC4CCC(N5CCN(CC6CC6)CC5)CC4)cc3OC)nc2N1C(C)C (stereo not given in full),inactive,,
CC(=O)c1c(C)c2cnc(Nc3ccc(N4CCNCC4)cn3)nc2n(C2CCCC2)c1=O,inactive,,
CCCCOc1c(C(=O)c2c(F)cc(C)cc2F)cnc2n[nH]cc12,inactive,,
COc1cc2c(Oc3ccc(NC(=O)C4(C(=O)Nc5ccc(F)cc5)CC4)cc3F)ccnc2cc1OCCCN1CCOCC1,inactive,,
CC(C)c1cnn2c(NCc3ccccc3)cc(N[C@@H](CO)[C@H](O)CO)nc12,inactive,,
C=CC(=O)N1CCC[C@@H](n2nc(-c3ccc(Oc4ccccc4)cc3)c3c(N)ncnc32)C1,inactive,,
c1ccc2c(CCNc3ccc(Nc4ccncc4)cc3)c[nH]c2c1,inactive,,
C[C@@H]1COC(Nc2ccc3ncnc(Nc4ccc(OCc5nccs5)c(Cl)c4)c3c2)=N1,inactive,,
Cc1nc(Nc2n[nH]c3c2CN(C(=O)N[C@H](CN(C)C)c2ccccc2)C3(C)C)c2sccc2n1,inactive,,
O=C(NCCS(=O)(=O)c1ccc(C(F)(F)F)cn1)c1ccc(Cl)cc1,inactive,,
CC1(O)CC(c2nc(-c3ccc4ccc(-c5ccccc5)nc4c3)c3c(N)nccn23)C1 (stereo not given),inactive,,
COc1c(OCCCN2CCOCC2)ccc2c3n(c(=NC(=O)c4cnc(N)nc4)nc12)CCN3,,-4.71% [at 9.73 µM] (inactive) and -19.4% [at 9.73 µM] (inactive),inactive [at 9.73 µM]
COCCOc1ccc2c(c1)ncn2-c1ccc2cccc(N3CCC(N)CC3)c2n1,inactive,,
NCC(=O)Nc1ccc(-n2nc(C(F)(F)F)cc2-c2ccc3c(ccc4ccccc43)c2)cc1,inactive,,
Cc1nc(N)ncc1-c1nc(N2CCOCC2)c2sc(C(C)(C)O)cc2n1,inactive,,
C[C@@H](Oc1cc(-n2cnc3ccc(CN4CCN(C)CC4)cc32)sc1C(N)=O)c1ccccc1C(F)(F)F,inactive,,
COC(=O)Nc1nc2ccc(C(=O)c3ccc(F)cc3)cc2[nH]1,inactive,,
Cc1cc(Nc2cc(N3CCN(C)CC3)nc(Sc3ccc(NC(=O)C4CC4)cc3)n2)n[nH]1,inactive,,
Cn1cncc1[C@@](N)(c1ccc(Cl)cc1)c1ccc2c(c1)c(-c1cccc(Cl)c1)cc(=O)n2C,inactive,,

Structure (SMILES),Potency,"activity change, negative = inhibition",outcome
COc1cc(C(=O)NS(=O)(=O)c2ccccc2C)ccc1Cc1cn(C)c2ccc(NC(=O)OC3CCCC3)cc12,9.04 µM (active),,
C=C1C(=CC=C2CCC[C@]3(C)[C@@H]([C@H](C)C=C[C@H](C)C(C)C)CC[C@@H]23)C[C@@H](O)C[C@@H]1O,inactive,,
Cc1[nH]nc2ccc(-c3cncc(OC[C@@H](N)Cc4ccccc4)c3)cc12,inactive,,
COc1cc(C(C)C)c2c(c1)S(=O)(=O)N(COc1cc(=O)n3cccc(OCCN4CCCCC4)c3n1)C2=O,inactive,,
CC(C)Nc1cc(C(F)(F)F)cc2nc(NC(=O)c3cccnc3)nn12,inactive,,
OCCCNc1cc(-c2ccnc(Nc3cccc(Cl)c3)n2)ccn1,inactive,,
O=C(Cc1ccc(-c2ccc(OCCN3CCOCC3)cc2)cn1)NCc1ccccc1,inactive,,
Nc1nccc(Oc2ccc(NC(=O)c3c[nH]cc(-c4ccc(F)cc4)c3=O)cc2F)c1Cl,inactive,,
CN[C@H]1CCc2cc(OC)c(OC)c(OC)c2-c2ccc(OC)c(=O)cc21,inactive,,
Cc1cnc(Nc2ccc(F)cc2Cl)nc1-c1c[nH]c(C(=O)N[C@H](CO)c2cccc(Cl)c2)c1,inactive,,
COc1cc(C)c(Sc2cnc(NC(=O)c3ccc(CNC(C)C(C)C)cc3)s2)cc1C(=O)N1CCN(C(C)=O)CC1 (stereo not given),inactive,,
C=CCn1c(=O)c2cnc(Nc3ccc(N4CCN(C)CC4)cc3)nc2n1-c1cccc(C(C)(C)O)n1,inactive,,
CNC(=O)CN1CCC(Oc2cc3c(Nc4cccc(Cl)c4F)ncnc3cc2OC)CC1,inactive,,
COc1cc2c(NC3CCN(C(C)C)CC3)nc(C3CCCCC3)nc2cc1OCCCN1CCCC1,inactive,,
Cc1c(C)n(Cc2ccc(-c3ccccc3C(=O)O)cc2)c2ccc(C(=O)N[C@@H](C)c3ccc([N+](=O)[O-])cc3)cc12,9.04 µM (active),,
CCn1nnc2c(N3CCOCC3)nc(-c3ccc(NC(=O)Nc4ccc(C(=O)N5CCN(C)CC5)cc4)cc3)nc21,inactive,,
COC(=O)c1ccc2c(C(=Nc3ccc(N(C)C(=O)CN4CCN(C)CC4)cc3)c3ccccc3)c(O)[nH]c2c1,inactive,,
Nc1ncnc2c1c(-c1cccc(OCc3ccccc3)c1)cn2C1CC(CN2CCCC2)C1 (stereo not given),inactive,,
CCn1cc(-c2ccnc3[nH]c(-c4cccc(CN(C)C)c4)cc23)c(-c2ccc(NC(=O)N(C)C)cc2)n1,inactive,,
